This note sets out measurements from ChEMBL document CHEMBL5308504, “Tm Shift (DSF) assay results for EUbOPEN Chemogenomics Library” (2023).

Numbered stars: 1 amine (or outer) side, 2 acyl side, 3 side chain; on linkers, the order of the positions; unused ones are H or OH. Bridge positions count the residues as written; N and C are the ends. Square brackets hold non-standard residues; d marks the D form. Peptide text beside a SMILES is read from it. I, II: the chains in the order shown. Hexamethylenediamine = C(CCCN[*:2])CCN[*:1]; Dip = N[C@H](C(=O)O)C(c1ccccc1)c1ccccc1; Chg = N[C@H](C(=O)O)C1CCCCC1; NMeA = CN[C@@H](C)C(=O)O

Common to all, as to settings: Compound concentration 20.0 uM, Protein concentration 2.0 uM, Result type QC Liability
The target in assay [1] is Tyrosine-protein kinase ABL1 (Homo sapiens) (UniProt P00519).
Assay [2] concerns the target Cyclin-dependent kinase 2 (Homo sapiens) (UniProt P24941).
Assay [3] concerns the target Casein kinase I isoform delta (Homo sapiens) (UniProt P48730).
Assay [4] addresses Glycogen synthase kinase-3 beta (Homo sapiens) (UniProt P49841).
The target of assay [5] is Mitogen-activated protein kinase 1 (Homo sapiens) (UniProt P28482).
In assay [6] the target is T1, Aurora kinase A (Homo sapiens) (UniProt O14965).
T1 sequence (whole entry): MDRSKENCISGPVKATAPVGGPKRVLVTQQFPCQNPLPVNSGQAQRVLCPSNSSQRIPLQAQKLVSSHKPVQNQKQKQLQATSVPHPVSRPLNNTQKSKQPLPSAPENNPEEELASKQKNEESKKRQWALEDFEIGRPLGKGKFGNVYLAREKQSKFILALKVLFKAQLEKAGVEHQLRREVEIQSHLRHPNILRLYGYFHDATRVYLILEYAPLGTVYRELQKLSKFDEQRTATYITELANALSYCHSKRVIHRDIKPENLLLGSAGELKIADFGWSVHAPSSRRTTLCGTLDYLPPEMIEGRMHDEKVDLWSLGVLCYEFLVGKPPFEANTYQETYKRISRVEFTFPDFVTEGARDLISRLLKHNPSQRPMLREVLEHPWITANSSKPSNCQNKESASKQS

Tyrosine-protein kinase ABL1 (Homo sapiens), sequence (P00519 whole entry): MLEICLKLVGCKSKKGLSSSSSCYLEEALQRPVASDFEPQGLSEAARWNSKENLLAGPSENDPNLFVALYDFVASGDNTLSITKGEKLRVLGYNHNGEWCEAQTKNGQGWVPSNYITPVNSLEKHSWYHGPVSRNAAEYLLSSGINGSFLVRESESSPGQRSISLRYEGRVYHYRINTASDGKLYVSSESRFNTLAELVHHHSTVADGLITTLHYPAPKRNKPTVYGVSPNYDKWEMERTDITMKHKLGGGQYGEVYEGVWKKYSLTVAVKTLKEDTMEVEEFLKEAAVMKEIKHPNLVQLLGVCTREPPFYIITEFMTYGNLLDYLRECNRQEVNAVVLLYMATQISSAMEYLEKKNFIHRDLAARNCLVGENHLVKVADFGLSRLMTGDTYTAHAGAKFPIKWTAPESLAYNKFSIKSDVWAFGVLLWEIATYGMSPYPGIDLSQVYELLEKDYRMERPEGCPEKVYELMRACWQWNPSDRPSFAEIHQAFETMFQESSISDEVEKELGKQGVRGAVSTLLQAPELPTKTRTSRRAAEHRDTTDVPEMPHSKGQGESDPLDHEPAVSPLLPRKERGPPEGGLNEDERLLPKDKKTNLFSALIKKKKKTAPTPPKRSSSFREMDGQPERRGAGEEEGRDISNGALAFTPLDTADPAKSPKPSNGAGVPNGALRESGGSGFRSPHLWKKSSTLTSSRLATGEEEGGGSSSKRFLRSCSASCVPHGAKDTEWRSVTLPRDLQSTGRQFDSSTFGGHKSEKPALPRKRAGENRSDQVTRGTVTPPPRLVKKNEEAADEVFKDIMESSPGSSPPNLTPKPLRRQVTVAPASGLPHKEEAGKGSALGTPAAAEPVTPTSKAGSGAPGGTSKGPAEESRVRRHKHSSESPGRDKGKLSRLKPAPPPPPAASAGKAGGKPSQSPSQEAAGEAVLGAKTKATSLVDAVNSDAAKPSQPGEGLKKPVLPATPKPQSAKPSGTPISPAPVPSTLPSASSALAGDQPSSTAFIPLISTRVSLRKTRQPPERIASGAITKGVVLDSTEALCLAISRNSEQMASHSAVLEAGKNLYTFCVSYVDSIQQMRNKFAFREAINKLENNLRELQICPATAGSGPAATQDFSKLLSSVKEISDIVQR
Mitogen-activated protein kinase 1 (Homo sapiens), sequence (P28482 whole entry): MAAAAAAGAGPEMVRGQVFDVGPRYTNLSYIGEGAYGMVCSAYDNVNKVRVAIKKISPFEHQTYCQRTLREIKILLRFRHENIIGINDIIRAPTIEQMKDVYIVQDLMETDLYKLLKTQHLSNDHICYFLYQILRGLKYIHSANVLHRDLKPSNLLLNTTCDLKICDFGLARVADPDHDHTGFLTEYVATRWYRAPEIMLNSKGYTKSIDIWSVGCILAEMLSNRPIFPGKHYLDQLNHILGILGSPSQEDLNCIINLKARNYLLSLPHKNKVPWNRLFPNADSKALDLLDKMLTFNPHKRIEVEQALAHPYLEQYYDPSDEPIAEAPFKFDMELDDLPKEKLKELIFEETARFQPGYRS
Glycogen synthase kinase-3 beta (Homo sapiens), sequence (P49841 whole entry, looked up): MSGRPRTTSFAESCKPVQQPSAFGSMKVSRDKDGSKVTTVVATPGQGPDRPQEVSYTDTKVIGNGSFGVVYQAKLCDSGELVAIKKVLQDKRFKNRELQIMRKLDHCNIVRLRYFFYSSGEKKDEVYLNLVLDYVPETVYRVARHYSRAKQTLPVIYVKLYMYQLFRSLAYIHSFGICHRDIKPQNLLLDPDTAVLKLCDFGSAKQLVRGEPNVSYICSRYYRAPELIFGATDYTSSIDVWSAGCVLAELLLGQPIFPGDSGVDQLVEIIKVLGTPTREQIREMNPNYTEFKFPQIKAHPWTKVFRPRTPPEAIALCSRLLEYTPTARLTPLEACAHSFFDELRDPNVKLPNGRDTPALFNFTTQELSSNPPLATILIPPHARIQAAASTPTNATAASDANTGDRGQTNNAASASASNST
Casein kinase I isoform delta (Homo sapiens), sequence (P48730 whole entry, looked up, canonical isoform): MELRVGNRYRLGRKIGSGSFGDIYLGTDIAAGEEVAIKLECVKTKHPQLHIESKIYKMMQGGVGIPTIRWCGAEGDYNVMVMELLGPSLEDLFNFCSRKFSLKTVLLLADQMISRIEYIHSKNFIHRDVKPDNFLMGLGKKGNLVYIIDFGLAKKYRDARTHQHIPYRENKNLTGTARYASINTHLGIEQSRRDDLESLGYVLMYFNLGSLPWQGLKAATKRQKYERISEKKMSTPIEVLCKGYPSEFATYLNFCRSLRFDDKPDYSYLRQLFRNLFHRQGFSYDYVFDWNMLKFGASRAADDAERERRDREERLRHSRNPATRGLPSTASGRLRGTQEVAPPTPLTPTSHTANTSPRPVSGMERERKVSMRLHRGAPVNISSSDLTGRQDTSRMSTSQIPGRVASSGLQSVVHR

On to `CN(C)C(=O)c1cc2cnc(Nc3ccc(N4CCN(CCCCNC(=O)COc5cccc6c5C(=O)N(C5CCC(=O)NC5=O)C6=O)CC4)cn3)nc2n1C1CCCC1` (centres undefined), for which the ΔTm in assay [1] was 0.61 °C; in assay [2] it was 0.81 °C; in assay [3], -0.24 °C; in assay [4], -0.75 °C; in assay [5], 0.11 °C; in assay [6] it was 4.38 °C.

Take `O=C(O)c1ccc2c(c1)nc(NCc1ccccc1)c1ncncc12`: the ΔTm in assay [1] stood at 0.29 °C; in assay [2], 1.34 °C; in assay [3], 0.62 °C; in assay [4] it was 1.21 °C; in assay [5] it was 0.05 °C; in assay [6], 1.85 °C.

Consider `CC(C)[C@H](CO)Nc1nc(Nc2ccc(C(=O)O)c(Cl)c2)c2ncn(C(C)C)c2n1`, for which the ΔTm came out at 6.07 °C in assay [1]; 9.51 °C in assay [2]; 2.59 °C in assay [3]; 2.37 °C in assay [4]; 4.14 °C in assay [5]; 7.69 °C in assay [6].

`CNc1ncc2cc(-c3ccc(-c4ncccc4F)cc3Cl)c(=O)n(C[C@H]3OC[C@H](N)CO3)c2n1`: the ΔTm is 4.27 °C in assay [1]; 1.01 °C in assay [2]; 0.79 °C in assay [3]; -0.51 °C in assay [4]; 3.43 °C in assay [5]; 4.87 °C in assay [6].

As to `COc1cc(C(=O)NCCOCCOCCOCC(=O)N[C@H](C(=O)N2C[C@H](O)C[C@H]2C(=O)NCc2ccc(-c3scnc3C)cc2)C(C)(C)C)ccc1Nc1ncc(C(F)(F)F)c(Oc2cccc3c2C(=O)CC3)n1`, the ΔTm in assay [1] was -0.62 °C; in assay [2], -0.81 °C; in assay [3], 0.41 °C; in assay [4] it was 0 °C; in assay [5], -8.23 °C; in assay [6], 1.75 °C.

With `COc1ccccc1Nc1nc(-c2nn(Cc3c(F)cc(OCCCO)cc3F)c3ccccc23)ncc1OC`, the shift in melting temperature (ΔTm) was 0.26 °C in assay [1]; -0.43 °C in assay [2]; -0.21 °C in assay [3]; -0.64 °C in assay [4]; 0.16 °C in assay [5]; -0.7 °C in assay [6].

Regarding `CCN1C(=O)/C(=C(\NC2CCN(C)CC2)c2ccc3c(c2)OCO3)c2cc(C(C)=O)ccc21`, the ΔTm turned out to be 0.4 °C in assay [1]; 0.54 °C in assay [2]; 1.8 °C in assay [3]; 0.62 °C in assay [4]; 0.05 °C in assay [5]; 0.02 °C in assay [6].

For `CN1CCN(c2ccnc(NCCc3ccccc3)n2)CC1`, the ΔTm in assay [1] is 0.08 °C; in assay [2], 0.11 °C; in assay [3], 0.22 °C; in assay [4] it was -0.49 °C; in assay [5], 0.69 °C; in assay [6], -0.92 °C.

In the case of `Cn1cc(-n2cnc3c(NCc4nc5cc(Cl)c(Cl)cc5[nH]4)nc(N4CCOCC4)nc32)cn1`, the ΔTm in assay [1] is -0.15 °C; in assay [2], 0.06 °C; in assay [3], -0.03 °C; in assay [4] it was 2.12 °C; in assay [5], -0.02 °C; in assay [6], 0.53 °C.

For `Cc1cc(OCc2nc3ccccc3s2)ccc1NC(=O)Nc1ccc(Cl)c(Cl)c1`, the ΔTm is 0.33 °C in assay [1]; 1.38 °C in assay [2]; -0.26 °C in assay [3]; -1.81 °C in assay [4]; -0.19 °C in assay [5]; 0.13 °C in assay [6].

On to `COc1cnccc1Nc1nc(-c2nn(Cc3c(F)cc(OCCO)cc3F)c3ccccc23)ncc1OC`, for which the ΔTm in assay [1] was -0.43 °C; in assay [2], -0.62 °C; in assay [3], -2.9 °C; in assay [4], -5.93 °C; in assay [5] it was -0.07 °C; in assay [6], -1.95 °C.

With `CC(C)NC(=O)[C@H]1CCC[C@H]1Nc1nc(Nc2ccc(CN(C)C)cc2)ncc1Br`, the ΔTm in assay [1] worked out at 6.63 °C; in assay [2], 1.87 °C; in assay [3] it was 0.87 °C; in assay [4], 0.23 °C; in assay [5] it was 1.81 °C; in assay [6], 14.5 °C.

In the case of `CC(C)Nc1ncnc2cc(OCc3cccc([S@@](C)(=N)=O)c3)c(Br)cc12`, the ΔTm in assay [1] is 2.87 °C; in assay [2], 0.49 °C; in assay [3] it was 1.35 °C; in assay [4] it was -0.51 °C; in assay [5], -0.37 °C; in assay [6] it was 4.25 °C.

With `CN(c1ccc(C(F)(F)F)cc1)S(=O)(=O)c1ccc(C(=O)Nc2nc(-c3ccccn3)cs2)cc1`, the ΔTm in assay [1] came to 7.05 °C; in assay [2] it was 10.4 °C; in assay [3], 5.15 °C; in assay [4] it was 13.4 °C; in assay [5] it was 1.92 °C; in assay [6], 9.24 °C.

With `COc1ccc(S(=O)(=O)N2CCOCC2)cc1Nc1ccc2c(n1)N(C1CCN(C)CC1)[C@H](C)C(=O)N2C`, the ΔTm was -0.01 °C in assay [1]; 0.43 °C in assay [2]; 0.44 °C in assay [3]; 0.08 °C in assay [4]; 0.18 °C in assay [5]; 0 °C in assay [6].

With `CN[C@@H](C)C(=O)N[C@H](C(=O)N1CCC[C@H]1C(=O)N[C@H](C(=O)NCCCCCCNC(=O)[C@@H](NC(=O)[C@@H]1CCCN1C(=O)[C@@H](NC(=O)[C@H](C)NC)C1CCCCC1)C(c1ccccc1)c1ccccc1)C(c1ccccc1)c1ccccc1)C1CCCCC1` (I: H-[NMeA][Chg]P[Dip] / II: H-[NMeA][Chg]P[Dip]; linker I:C-II:C via Hexamethylenediamine), the ΔTm in assay [1] was -0.65 °C; in assay [2], -1.8 °C; in assay [3] it was -0.57 °C; in assay [4] it was -0.94 °C; in assay [5] it was -1.01 °C; in assay [6], -1.85 °C.

For `O=C(O)c1cc(F)c2nc(N3[C@@H]4CC[C@H]3C[C@@H](OCc3c(-c5ccccc5OC(F)(F)F)noc3C3CC3)C4)sc2c1`, the ΔTm was 0.23 °C in assay [1]; 0.38 °C in assay [2]; 0.11 °C in assay [3]; -5.45 °C in assay [4]; -0.82 °C in assay [5]; -8.04 °C in assay [6].

Regarding `Nc1c(CC(=O)O)cccc1C(=O)c1ccc(Br)cc1`, the ΔTm came out at 1.3 °C in assay [1]; 0.36 °C in assay [2]; 0.21 °C in assay [3]; 0.59 °C in assay [4]; 0.2 °C in assay [5]; 0.08 °C in assay [6].

Regarding `N#Cc1ccc(C#CC[C@@H](C#N)NC(=O)[C@H]2CCCCN2)cc1F`, the ΔTm is -0.48 °C in assay [1]; -0.17 °C in assay [2]; 0.45 °C in assay [3]; -0.17 °C in assay [4]; -0.62 °C in assay [5]; -0.01 °C in assay [6].

Turning to `O=C(O)CCC/C=C\C[C@@H]1[C@@H](/C=C/[C@@H](O)COc2cccc(C(F)(F)F)c2)[C@H](O)C[C@@H]1O`, the ΔTm in assay [1] is 0.54 °C; in assay [2], 0.59 °C; in assay [3], 0.07 °C; in assay [4], 0.65 °C; in assay [5], -0.39 °C; in assay [6] it was -0.25 °C.

`CCCCCCCN(CCc1ccc(SC(C)(C)C(=O)O)cc1)C(=O)Nc1ccc(F)cc1F`: the ΔTm in assay [1] is 0.48 °C; in assay [2], 0 °C; in assay [3], 0.48 °C; in assay [4], -1.12 °C; in assay [5], -0.08 °C; in assay [6], -1.93 °C.

With `O=c1cc(C2CCNCC2)n2nc3cccc(Cl)c3c2[nH]1`, the ΔTm in assay [1] was 0.46 °C; in assay [2] it was -0.11 °C; in assay [3] it was 0.7 °C; in assay [4] it was 0.46 °C; in assay [5], 0 °C; in assay [6] it was -0.12 °C.

`Cc1c(NC(=O)c2ccc(C(C)(C)C)cc2)cccc1-c1cn(C)c(=O)c(Nc2ccc(C(=O)N3CCOCC3)cc2)n1`: the ΔTm is 0.18 °C in assay [1]; -0.38 °C in assay [2]; 0.35 °C in assay [3]; -2.28 °C in assay [4]; -1.15 °C in assay [5]; 1.86 °C in assay [6].

In the case of `C/C(=C\C(=O)Nc1ccccc1C(=O)O)c1ccc2ccccc2c1`, the ΔTm was -0.72 °C in assay [1]; -0.23 °C in assay [2]; 0.09 °C in assay [3]; 0 °C in assay [4]; 0.8 °C in assay [5]; 1.85 °C in assay [6].
